From article PMC5540273 (PLoS ONE, 2017)

System: GSK3A
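Also: kd values determined as follow-up on hits from a single-replicate KINOMEscan panel screen.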

SMILES	Kd
O=C(Nc1n[nH]c2nc(-c3ccccc3)c(Br)cc12)C1CC1 [SB-708998]	410 nM
O=C(Nc1n[nH]c2nc(-c3ccccc3)c(Cl)cc12)C1CC1 [SB-734909]	390 nM
Nc1n[nH]c2nnc(-c3ccccc3)c(-c3ccccc3)c12 [GW554060]	300 nM
CCCC(=O)Nc1n[nH]c2ncc(-c3cccc4ccccc34)cc12 [SB-642057]	360 nM
CCS(=O)c1ccc(-c2coc3ccc(-c4nnc(C)o4)cc23)cc1 (stereo not drawn)	260 nM
COc1ccc(-c2coc3ccc(-c4nnc(SCc5cccc(C#N)c5)o4)cc23)cc1	150 nM
